From PubChem BioAssay (NCATS)
Inconclusive results are not listed. Active and inactive are the calls of the source. Unless noted, no rule for the calls is given here.

Columns and labels:
[1] = qHTS profiling of the MIPE4 collection as inhibitors of Plasmodium falciparum (3D7) proliferation (AID 743344);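 also: scaled between DMSO vehicle wells and 0.29 µM artemisinin as full inhibition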; details: P. falciparum 3D7 in erythrocytes, SYBR Green DNA fluorescence, 72 h; at 28.5 µM unless noted
Procedure, shortened: (§1)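 Parasite DNA was quantified by SYBR Green I fluorescence (ex 485, em 535 nm) after overnight lysis in saponin/Triton buffer at room temperature. Cultures at 0.3% parasitemia and 2.5% hematocrit were first exposed to compound for 72 h at 37 C; signals were normalised to artemisinin (0.29 uM) and vehicle wells.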

[2] = qHTS profiling of the MIPE4 collection as inhibitors of Plasmodium falciparum (DD2) proliferation (AID 743345); details: P. falciparum Dd2 in erythrocytes, SYBR Green DNA, 72 h; at 28.5 µM unless noted
Procedure, shortened: as §1

[3] = qHTS profiling of the MIPE4 collection as inhibitors of Plasmodium falciparum (DD2) proliferation (Rep 2) (AID 743346); details: P. falciparum Dd2 in erythrocytes, SYBR Green DNA, 72 h; at 28.5 µM unless noted
Procedure, shortened: as §1

[4] = qHTS profiling of the MIPE4 collection as inhibitors of Plasmodium falciparum (HB3) proliferation (AID 743347);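 also: plate controls were DMSO vehicle wells for no effect and artemisinin wells for full effect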; details: P. falciparum HB3 in erythrocytes, SYBR Green DNA, 72 h; at 28.5 µM unless noted
Procedure, shortened: as §1

[5] = High-throughput drug toxicity screening in the BPDCN cell line Gen2.2 (AID 1224824); details: Gen2.2 BPDCN cells; at 45.8 µM (top of the series) unless noted;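 also: cells exposed to compounds for 48 h before reading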
Procedure, shortened: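 Seed 500 exponentially growing Gen2.2 cells/well; add compounds by pin tool; incubate 48 h, 37 °C, 5% CO2; add CellTiter-Glo, 15 min RT; read luminescence. % activity vs DMSO (100%) and bortezomib (0%).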

[6] = High-throughput drug toxicity screening in the BPDCN cell line Cal-1 (AID 1224825); details: Cal-1 BPDCN cell viability, qHTS; at 45.8 µM (top of the series) unless noted
Procedure, shortened: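 Viability of the BPDCN line Cal-1 is measured as ATP-based luminescence (CellTiter-Glo) following 48 h incubation with compounds. Percent activity uses DMSO-treated wells as 100% and 9.2 uM bortezomib as 0%.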

[7] = qHTS assay for measurement of the activity of small molecule inhibitors on Zika virus induced Caspase-3 activity in human iPSC derived neural progenitor cells (hNPCs) (AID 1224857; active = well fitted curve in the direction sought with a large enough effect; an effect the other way counts as inactive or inconclusive; also: nearly all actives have a fitted effect of over 65% in size; also: potency is read from the fitted curve at half-maximal effect)
Procedure, shortened: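 Percent inhibition of virus-induced caspase-3/7 luminescence (Caspase-Glo), scaled between uninfected cells and Zika-infected cells. hNPCs received compound 1 hr before ZIKV at 2 FFU/cell, with 6 hours infection at 37 C.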

[8] = qHTS assay for measurement of the activity of small molecule inhibitors on Zika virus induced Caspase-3 activity in human astrocytoma cells (AID 1224859; active = well fitted curve in the direction sought with a large enough effect; an effect the other way counts as inactive or inconclusive; also: potency is read from the fitted curve at half-maximal effect)
Procedure, shortened: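 Luminescent caspase-3/7 read-out (30 min reagent, room temperature) in human SNB-19 cells infected 6 h with ZIKV (2 FFU/cell) after 1 h compound pre-incubation; Data were normalised to uninfected and infected wells.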

[9] = qHTS Screen of the MIPE 4.0 Collection Against Ewings Sarcoma (RDES) (AID 1259252; active = well fitted curve in the direction sought with a large enough effect; an effect the other way counts as inactive or inconclusive; also: potency is read from the fitted curve at half-maximal effect; nearly all actives have a fitted effect of over 35% in size)
Procedure, shortened: (§2)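 Measured: ATP luminescence (CellTiter-Glo) 10 min after reagent addition, following 48 h drug treatment. Relative luciferase units converted to percent activity, with no-cell wells as full and DMSO wells as zero inhibition.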

[10] = qHTS profiling for inhibitors of Plasmodium falciparum (HB3) proliferation (AID 743324; active = well fitted curve in the direction sought with a large enough effect; an effect the other way counts as inactive or inconclusive;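 also: 100% = DMSO vehicle wells and 0% = artemisinin-treated control wells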); details: Plasmodium falciparum HB3 blood-stage proliferation; at 28.7 µM (top of the series) unless noted
Procedure, shortened: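 SYBR Green fluorescence (485 ex/535 em) of lysed cultures, incubated overnight at room temperature in the dark, quantifies parasite DNA. Infected erythrocytes at 0.3% parasitemia and 2.5% hematocrit were exposed 72 h; values normalized to DMSO and 0.29 uM artemisinin controls.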

[11] = qHTS Screen of the MIPE 4.0 Collection Against Ewings Sarcoma (TC71) (AID 1259253; active = well fitted curve in the direction sought with a large enough effect; an effect the other way counts as inactive or inconclusive; also: nearly all actives have a fitted effect of over 40% in size; also: potency is read from the fitted curve at half-maximal effect)
Procedure, shortened: as §2

[12] = qHTS Screen of the MIPE 4.0 Collection Against Ewings Sarcoma (EW8) (AID 1259255; active = well fitted curve in the direction sought with a large enough effect; an effect the other way counts as inactive or inconclusive; also: nearly all actives have a fitted effect of over 35% in size; also: potency is read from the fitted curve at half-maximal effect;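 as to viability: 100% = DMSO-treated cells and 0% = medium-only wells without cells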)
Procedure, shortened: as §2

[13] = qHTS Screen of the MIPE 4.0 Collection Against Ewings Sarcoma (TC32) (AID 1259256; active = well fitted curve in the direction sought with a large enough effect; an effect the other way counts as inactive or inconclusive; also: nearly all actives have a fitted effect of over 45% in size; also: potency is read from the fitted curve at half-maximal effect)
Procedure, shortened: as §2

[14] = Identifying Small Molecule Inhibitors of Pancreatic Cancer Stem Cells (A2780, Spheroid) (AID 1259357; active = well fitted curve in the direction sought with a large enough effect; an effect the other way counts as inactive or inconclusive;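 also: spheroids pre-formed over 14 days in stem cell medium on hydrogel; compound exposure lasted 48 h before the ATP luminescence read; 100% = DMSO treated cells and 0% = wells without cells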); details: Potency: A2780 spheroid viability
Procedure, shortened: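 Adherent (2D) versus sphere (3D) formats; spheres generated 14 d in SCM beforehand. Compound transferred by pin tool after 4 h, 48 h incubation, CellTiter-Glo endpoint.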

[15] = Identifying Small Molecule Inhibitors of Pancreatic Cancer Stem Cells (SN12C, Adherent) (AID 1259358; active = well fitted curve in the direction sought with a large enough effect; an effect the other way counts as inactive or inconclusive;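 also: cell survival measured after 48 h of compound exposure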)
Procedure, shortened: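 After a 4 h attachment period, compounds were pinned into wells and cultures held 48 h under standard incubator conditions. Viability was then measured as CellTiter-Glo luminescence following 10 min at room temperature.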

Row | Compound | parasite growth, % of DMSO control [1] | parasite growth remaining, % of DMSO control (lower = more inhibition) [2] | parasite growth, % of control (lower = inhibition) [3] | growth, % of control [4] | cell viability, % of control (lower = more cytotoxic) [5] | viability (% of control) [6] | Potency [7] | Potency [8] | Potency [9] | remaining proliferation (% of control), lower = more inhibition [10] | Potency [11] | Potency [12] | Potency [13] | Potency [14] | Potency [15]
1 | CN1CCC[C@H]1CCO[C@](C)(c1ccccc1)c1ccc(Cl)cc1 | 12.4% | 13.4% | 23.9% | 10.3% | 77.3% | 50.8% | inactive | inactive | 20.9 µM (active) | – | – | – | – | – | –
2 | Cc1ccc(NC(=O)c2ccc(CN3CCN(C)CC3)cc2)cc1Nc1nc(-c2cccnc2)cs1 | 9.29% | 12% | – | – | 14.8% | 6.7% | inactive | inactive | – | 4.39% | 23.5 µM (active) | 23.5 µM (active) | 26.4 µM (active) | inactive | inactive
3 | CSc1cccc(Nc2ncc3cc(-c4c(Cl)cccc4Cl)c(=O)n(C)c3n2)c1 | 5.72% | 13.9% | 9.88% | 9.92% | 288% | 34.2% | inactive | inactive | 0.0935 µM (active) | – | – | – | – | – | –
4 | CN(C)CCN(Cc1ccc(Cl)cc1)c1ccccn1 | 38.2% | 50.5% | 28.6% | – | 86.6% | 37.6% | inactive | inactive | 23.5 µM (active) | – | – | – | – | – | –
5 | O=C(C=Cc1ccc(O)cc1)c1ccc(O)cc1O | 19.6% | 52.6% | 39.1% | 15.1% | 1.49% | 4.05% | 1.66 µM (active) | 2.09 µM (active) | – | – | 14.8 µM (active) | 20.9 µM (active) | 16.6 µM (active) | – | –
6 | CN[C@@H]1[C@@H](O)[C@@H](O[C@@H]2[C@@H](O)[C@H](O[C@H]3O[C@H](CN)[C@@H](O)[C@H](O)[C@@H]3O)[C@@H](N)C[C@@H]2NC(=O)[C@@H](O)CN)OC[C@]1(C)O | 94% | 99.3% | 90.7% | 53.1% | 111% | 100% | inactive | inactive | – | – | inactive | inactive | inactive | – | –
7 | COc1nccc(-c2c(-c3ccc(F)cc3)ncn2C2CCC(O)CC2)n1 (centres undefined) | 42.3% | 80% | 52.5% | – | 192% | 43.4% | inactive | inactive | – | – | 14.8 µM (active) | inactive | – | – | –
8 | CC(C)(OCc1nn(Cc2ccccc2)c2ccccc12)C(=O)O | 95.1% | 101% | 96.9% | 104% | 148% | 109% | inactive | inactive | – | – | 7.43 µM (active) | inactive | – | – | –
9 | O=c1[nH]c(=O)n([C@H]2C[C@@H](O)[C@@H](CO)O2)cc1I | 85% | 39.2% | 77.7% | 62.7% | 138% | 87.5% | inactive | inactive | – | – | 5.9 µM (active) | 5.26 µM (active) | – | – | –
